The values that follow come from PubChem BioAssay (NCI).

Holding throughout (assay): NCI-60 one-dose screen, 48 h (100 = growth as untreated, 0 = no growth, -100 = all killed)
Experiment [1] relates to HCT-15 colon. The note with it: 10 µM unless noted.
In experiment [2] the test system is HT29 colon. As to conditions: 10 µM unless noted.
In experiment [3] the test system is SNB-19 CNS. As to conditions: 10 µM unless noted.
The test system of experiment [4] is U251 CNS. The note with it: 10 µM unless noted.
Experiment [5] concerns PC-3 prostate. The note with it: 10 µM unless noted.
Experiment [6] deals with SK-MEL-5 melanoma. The note with it: 10 µM unless noted.
The subject of experiment [7] is UACC-62 melanoma. As to conditions: 10 µM unless noted.
For experiment [8], the system named is LOX IMVI melanoma. As to conditions: 10 µM.
In experiment [9] the test system is SK-MEL-28 melanoma. The note with it: 10 µM unless noted.
Experiment [10] deals with SNB-75 CNS. As to conditions: 10 µM unless noted.

The panel holds about 83,000 compounds, 20% with a hit somewhere; the sample as a whole holds those more often.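 For each line, cells grew in 96-well plates with the test compound present at a single concentration for 48 hours.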 A number with no mark means an inactive call. Active and inactive are the calls of the source. How the source made its calls: active means growth percent below 10; inactive means the rest. Where a SMILES comes first, the peptide text is derived from it. [ ]: non-standard residue; d: D form. ξ: configuration not given here. ξD = NC(CC(=O)O)C(=O)O

As for `CCCOS(=O)(=O)c1ccccc1`, the growth in experiment [1] was 102%; in [2], 110%; in [3], 103%; in experiment [4], 106%; in experiment [5], 92.1%; in experiment [6] it was 112%. The growth in experiment [7] was 102%; in experiment [8] it was 103%; in experiment [9], 122%.

In the case of `O=[N+]([O-])c1ccc(C(Br)c2ccc([N+](=O)[O-])cc2)cc1`, the growth is 57.8% in [1]; 72.7% in experiment [2]; 106% in experiment [3]; 88.6% in experiment [4]; 61.8% in experiment [5]; 68.1% in [6]. Besides, the growth in experiment [7] was 79.5%; in experiment [8], -40.1% (active); in experiment [9] it was 105%.

For `NCC(=O)NC(CC(=O)O)C(=O)O` (stereo not given) (H-Gly-[ξD]-OH), the growth was 105% in experiment [1]; 98.2% in [2]; 98.6% in experiment [10]; 103% in experiment [4]; 86.7% in experiment [5]; 101% in experiment [6]. Moreover, the growth in experiment [7] was 91.4%; in [8], 103%; in [9], 104%.

With `COc1cc(/C=C/C(=O)CC(=O)/C=C/c2ccc(O)c(OC)c2)ccc1O`, the growth in experiment [1] is 13.8%; in experiment [2], -20.3% (active); in experiment [3] it was 48.2%; in experiment [4], 18.5%; in experiment [5], 36.8%; in [6], 71%. Moreover, the growth is 53.5% in [7] and 8.79% (active) in experiment [8].

As for `O=[N+]([O-])c1ccc([I+]c2ccccc2)cc1`, the growth in [1] was 62.1%; in experiment [2] it was -55.8% (active); in experiment [3], -70.9% (active); in experiment [4] it was -97.1% (active); in experiment [5], 62.3%; in [6] it was -29.5% (active). The growth in experiment [7] is -17.6% (active); in experiment [8], -81.9% (active); in experiment [9], -76.8% (active).

As to `Clc1ccccc1C(c1ccccc1)(c1ccccc1)n1ccnc1`, the growth is 22.9% in experiment [1]; 27.4% in experiment [2]; 58.4% in experiment [3]; 42% in experiment [4]; 19.6% in experiment [5]; -87% (active) in [6]. Further, the growth in [7] was 40.8%; in [8], 36%; in experiment [9] it was 55.5%.

On to `CC(C)(C)c1ccc(CCO)cc1`, for which the growth was 109% in experiment [1]; 110% in experiment [2]; 95.7% in [3]; 103% in [4]; 99.8% in experiment [5]; 95.6% in experiment [6]. In addition, the growth in experiment [7] is 89.5%; in experiment [8], 99.5%; in experiment [9] it was 121%.

Regarding `C(=N\Nc1ccc2ccccc2n1)/c1ccccn1`, the growth is 28.5% in experiment [1]; 32.1% in [2]; 21.3% in [3]; 10.1% in experiment [4]; 45.1% in experiment [5]; -10.8% (active) in [6]. The growth in experiment [7] was -14.4% (active); in experiment [8], 15.1%; in experiment [9], 32.9%.

With `COC(=O)c1nc(=S)[nH]c(C(=O)OC)c1C(=O)c1ccc(Cl)c(Cl)c1`, the growth is 105% in experiment [1]; 112% in experiment [2]; 105% in [3]; 103% in [4]; 106% in [5]; 101% in experiment [6]. Also, the growth is 102% in experiment [7], 99.2% in [8] and 124% in [9].

For the molecule `CCC1C[N+]2=C(c3cc(OC)c(OC)cc3CC2)c2c1cc1n2CCc2cc(OC)c(OC)cc2-1` (stereo not given), the growth was 87.9% in experiment [1]; 41% in experiment [2]; 33.8% in experiment [3]; 22.7% in [4]; 17.4% in experiment [5]; -46.8% (active) in experiment [6]. The growth in experiment [7] was 18.7%; in experiment [8], 41.7%; in [9], 32.8%.

As to `C=C(C(N)=O)C(N)C(=O)O` (stereo not given), the growth in experiment [1] was 109%; in experiment [2], 100%; in experiment [10], 108%; in experiment [3] it was 111%; in experiment [5], 103%; in experiment [6], 103%. For the same molecule, the growth in [7] is 114%; in experiment [9] it was 106%.

Regarding `COC1CC(C)C(OC)c2cc(O)cc(c2O)NC(=O)/C(C)=C/C=C\C(C)C(OC(N)=O)/C(C)=C\C(C)C1OC` (stereo not given), the growth in experiment [1] was 5.82% (active); in experiment [2], 5.88% (active); in experiment [3] it was 37.8%; in experiment [4], 43.9%; in experiment [5], 25.2%; in experiment [6], -10.9% (active). For the same molecule, the values for the growth in [7] and in experiment [8] were -27.6% (active) and 5.8% (active), respectively.

Turning to `CCNc1nnnn1CC`, the growth is 99.7% in experiment [1]; 109% in experiment [2]; 90.4% in [10]; 106% in experiment [4]; 97.3% in [5]; 101% in experiment [6]. In addition, the values for the growth in [7], in experiment [8] and in [9] were 106%, 98.7% and 113%, respectively.

Consider `COC(=O)[C@]1(C)CCC[C@]2(C)c3ccc(C(C)C)cc3C(=O)[C@@H](Br)[C@@H]12`, for which the growth was 69.6% in experiment [1]; 76.2% in experiment [2]; 98.3% in experiment [3]; 91.1% in [4]; 86.8% in experiment [5]; 90.4% in [6]. For the same molecule, the growth in [7] was 90.6%; in experiment [8] it was 79.7%; in experiment [9], 100%.

As for `C1=C(c2ccccc2)c2ccccc2C1`, the growth is 87.6% in [1]; 105% in [2]; 90.9% in experiment [10]; 108% in [4]; 82.6% in experiment [5]; 108% in experiment [6]. Further, the growth in experiment [8] was 89.7%; in experiment [9], 116%.

In the case of `O=C(CCl)N(c1ccccc1)c1ccccc1`, the growth was 105% in [1]; 114% in experiment [2]; 105% in [10]; 98.1% in experiment [4]; 91.4% in [5]; 99.8% in experiment [6]. Besides, the growth in experiment [7] was 95.6%; in experiment [8] it was -36% (active); in experiment [9], 110%.

For the molecule `O=C(O)c1cc2c(s1)C(=O)c1sccc1C2=O`, the growth in experiment [2] was 65.8%; in experiment [10] it was -91.6% (active); in [3], -2.34% (active); in [4], 30.4%; in experiment [5], 56.5%; in [6], -100% (active). The results for the growth in [7] and in [8] were 51% and -72.5% (active), respectively.

As for `Cc1ccc2cccc(OC(=O)Nc3cccc(C(F)(F)F)c3)c2n1`, the growth in [1] is 50.9%; in [2], 56.2%; in experiment [3], 72.1%; in experiment [6], 86.4%; in experiment [7], 60.8%; in experiment [9] it was 84.6%.

Consider `CCCCCCCCc1cc(Cl)c(O)c(Cl)c1`, for which the growth is 115% in experiment [1]; 98.4% in [10]; 93.2% in experiment [3]; 101% in experiment [4]; 89.9% in experiment [5]; 108% in experiment [6]. The growth is 99.5% in experiment [7], 95.6% in [8] and 112% in experiment [9].

In the case of `CCCCCCCCCCCCSC(=N)N`, the growth is -64.4% (active) in experiment [2]; 8.5% (active) in experiment [10]; 69% in experiment [3]; -10.1% (active) in experiment [4]; 33% in experiment [5]; 38.5% in [6]. Moreover, the growth was 107% in [7], -70.8% (active) in experiment [8] and 52.7% in [9].

Turning to `Cc1cc2nc(CC(=O)c3ccncc3)c(=O)[nH]c2cc1C`, the growth in [1] is 94.6%; in experiment [2] it was 105%; in experiment [4] it was 77.2%; in experiment [5] it was 95.6%; in experiment [6] it was 98.1%; in experiment [7], 88.9%. Moreover, the growth is 106% in [8] and 109% in [9].

In the case of `COc1ccc2c(c1OC)OCC(CN(C)C)C2=O` (stereo not given), the growth in experiment [1] is -58.5% (active); in [2], 73.3%; in experiment [3] it was 99.1%; in experiment [4] it was 103%; in experiment [5] it was 98.3%; in experiment [7] it was 95.9%. The growth in experiment [8] is 87%.

For `CN(C)CCSC1=Nc2ccc(Cl)cc2C(c2ccccc2Cl)N(C)C1` (stereo not given), the growth in experiment [1] was 62.5%; in experiment [2], 50.9%; in [3], 63.1%; in [4] it was 71.2%; in experiment [5] it was 48.5%; in [6] it was 68.7%. For the same molecule, the values for the growth in experiment [7] and in [9] were 29.2% and 70.9%, respectively.

Turning to `CCOc1cc(F)c([N+](=O)[O-])cc1[N+](=O)[O-]`, the growth was 2.66% (active) in [2]; 64.5% in [10]; 92.2% in [3]; 29.6% in experiment [4]; 66.4% in [5]; 76.7% in experiment [6]. In addition, the growth in experiment [7] was 78.2%; in experiment [8], -44% (active); in experiment [9] it was 70.1%.

On to `CCOC(=O)c1c(C)[nH]c2ccc(O)cc12`, for which the growth in experiment [1] was 109%; in [2], 96.3%; in [3] it was 101%; in [4] it was 97.3%; in experiment [5] it was 93.2%; in [8] it was 97.1%. Moreover, the growth in [9] was 120%.

Consider `O=C(c1ccc(O)c(Br)c1)c1ccc(O)c(Br)c1`, for which the growth in experiment [2] is 114%; in [10], 94.9%; in experiment [3], 94.3%; in experiment [4], 109%; in [5], 101%; in experiment [6] it was 99.4%. Besides, the growth was 97.1% in [7], 108% in [8] and 110% in experiment [9].

For the molecule `S=C1SCN(Cc2cccs2)CN1Cc1cccs1`, the growth is 97.2% in [2]; 86.2% in experiment [10]; 96.5% in experiment [3]; 95.6% in experiment [4]; 96.2% in experiment [5]; 94% in experiment [6]. Moreover, the growth in experiment [7] was 94%; in experiment [8], 93%; in experiment [9], 109%.

Turning to `Nc1cc(-c2ccccc2)ccc1O`, the growth in experiment [1] is 93.3%; in experiment [3] it was 98.5%; in [4], 101%; in [7] it was 88%; in experiment [8], 90%; in experiment [9] it was 93.3%.

For `COc1cc(NC(=O)C2=C(C)NC(C)=C(C(=O)Nc3cc(OC)c(Cl)cc3OC)C2c2cccc([N+](=O)[O-])c2)c(OC)cc1Cl`, the growth in [1] is 14.3%; in [2], 40.6%; in experiment [4], 31.6%; in [5], 16.8%; in experiment [6], -5.53% (active); in experiment [7] it was 27.6%. Moreover, the figures for the growth in experiment [8] and in experiment [9] were 22.8% and 24.4%, respectively.

As for `Oc1ccc(Cl)cc1Cc1cc(Cl)ccc1O`, the growth in experiment [1] is 13.7%; in experiment [2], 86.3%; in experiment [3], 41.5%; in experiment [4], 34.8%; in [5], 23.9%; in experiment [6], 9.09% (active). Further, the growth in experiment [8] is 42.9%; in [9] it was 35.6%.

As to `O=C1c2ccccc2C(=O)c2c(O)c(Cl)cc(O)c21`, the growth was 39% in experiment [2]; 96% in [10]; 93.1% in experiment [3]; 38% in [4]; 77% in experiment [5]; 108% in [6]. Besides, the growth was 81.3% in [7], 50.9% in [8] and 103% in experiment [9].
